Test results from ChEMBL document CHEMBL3988442, “University of Dundee, Small-Polar-MMV Screening Library” (2021).
For some assays here: Entries with a potency or affinity are not part of this list.

What was measured:
Design in all cases: scale not given: direction of the effect not stated beside the values
[1] = biological target: Protein translocase subunit SecA (Escherichia coli (strain K12)) (UniProt P10408); assay: Assay to Identify E. coli SecA ATPase Inhibitors; assay type: functional; conditions: 30 µM
Chain of Protein translocase subunit SecA (Escherichia coli (strain K12)) (P10408 whole entry): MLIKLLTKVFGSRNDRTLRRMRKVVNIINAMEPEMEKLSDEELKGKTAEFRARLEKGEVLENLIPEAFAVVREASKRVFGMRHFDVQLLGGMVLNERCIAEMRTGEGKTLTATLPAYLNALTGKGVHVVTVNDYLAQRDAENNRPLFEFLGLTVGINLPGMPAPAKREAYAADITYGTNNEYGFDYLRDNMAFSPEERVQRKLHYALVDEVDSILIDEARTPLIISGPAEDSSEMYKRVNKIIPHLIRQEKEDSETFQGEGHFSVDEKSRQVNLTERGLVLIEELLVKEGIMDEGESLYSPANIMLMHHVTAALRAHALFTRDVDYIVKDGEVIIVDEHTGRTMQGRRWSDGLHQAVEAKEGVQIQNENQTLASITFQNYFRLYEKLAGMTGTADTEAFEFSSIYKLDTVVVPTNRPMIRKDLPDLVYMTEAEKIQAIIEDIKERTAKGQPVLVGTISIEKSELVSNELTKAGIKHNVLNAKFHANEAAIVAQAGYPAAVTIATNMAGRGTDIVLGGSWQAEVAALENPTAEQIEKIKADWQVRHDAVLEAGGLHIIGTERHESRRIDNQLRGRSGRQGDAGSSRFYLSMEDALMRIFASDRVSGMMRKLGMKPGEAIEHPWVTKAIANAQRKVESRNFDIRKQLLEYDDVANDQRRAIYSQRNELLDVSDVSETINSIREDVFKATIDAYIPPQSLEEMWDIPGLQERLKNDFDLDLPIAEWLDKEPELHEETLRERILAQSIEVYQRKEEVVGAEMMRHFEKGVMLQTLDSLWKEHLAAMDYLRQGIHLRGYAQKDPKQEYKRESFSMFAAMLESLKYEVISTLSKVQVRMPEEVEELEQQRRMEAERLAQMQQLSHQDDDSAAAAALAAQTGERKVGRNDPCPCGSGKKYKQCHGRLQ

[2] = biological target: T1, Ubiquitin-activating enzyme e1, putative (Leishmania donovani (strain BPK282A1)) (UniProt E9BSI1); assay: Leishmania donovani Ubiquitin Activating Enzyme (LdE1); assay type: functional; conditions: 30 µM
T1 sequence (whole entry): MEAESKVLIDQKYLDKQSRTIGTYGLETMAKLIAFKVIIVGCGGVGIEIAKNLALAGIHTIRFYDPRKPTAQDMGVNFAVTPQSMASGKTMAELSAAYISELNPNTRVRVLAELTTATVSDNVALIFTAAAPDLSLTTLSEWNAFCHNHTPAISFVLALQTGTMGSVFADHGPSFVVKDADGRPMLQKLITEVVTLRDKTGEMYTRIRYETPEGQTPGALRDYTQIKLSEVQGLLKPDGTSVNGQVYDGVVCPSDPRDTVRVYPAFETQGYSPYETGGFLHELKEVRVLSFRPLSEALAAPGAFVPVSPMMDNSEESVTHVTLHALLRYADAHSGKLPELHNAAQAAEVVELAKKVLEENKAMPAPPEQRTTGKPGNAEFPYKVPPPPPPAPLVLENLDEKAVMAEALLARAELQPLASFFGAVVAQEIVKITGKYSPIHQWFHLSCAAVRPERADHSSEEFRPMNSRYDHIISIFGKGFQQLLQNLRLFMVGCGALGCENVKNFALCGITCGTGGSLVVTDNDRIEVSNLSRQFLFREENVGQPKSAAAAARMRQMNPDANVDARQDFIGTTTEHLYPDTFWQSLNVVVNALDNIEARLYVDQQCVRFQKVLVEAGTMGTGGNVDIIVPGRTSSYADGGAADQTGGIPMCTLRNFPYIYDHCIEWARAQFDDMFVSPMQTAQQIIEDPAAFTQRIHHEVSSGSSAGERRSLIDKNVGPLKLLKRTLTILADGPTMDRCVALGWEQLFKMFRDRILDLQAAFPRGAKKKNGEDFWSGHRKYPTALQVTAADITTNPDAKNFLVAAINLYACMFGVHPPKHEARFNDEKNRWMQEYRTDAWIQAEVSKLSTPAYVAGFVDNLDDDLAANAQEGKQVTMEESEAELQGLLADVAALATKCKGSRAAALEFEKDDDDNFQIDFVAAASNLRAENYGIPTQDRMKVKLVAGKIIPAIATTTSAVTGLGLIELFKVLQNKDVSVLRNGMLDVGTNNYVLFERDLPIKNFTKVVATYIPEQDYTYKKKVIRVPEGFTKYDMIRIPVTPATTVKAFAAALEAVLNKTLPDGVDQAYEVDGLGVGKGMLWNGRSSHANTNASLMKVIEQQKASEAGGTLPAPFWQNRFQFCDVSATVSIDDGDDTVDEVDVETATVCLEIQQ

[3] = biological target: AMP-activated protein kinase, AMPK (Homo sapiens) (UniProt P54646+O43741+P54619+Q9UGJ0+Q9Y478+Q13131+Q9UGI9); assay: AMP-dependent Kinase enzyme assay. An in vitro enzyme assay that detects ADP turnover that is directly proportional to AMPK activity. This uses naive AMPK that is activated during the assay with MK-8722; assay type: functional; conditions: 30 µM
[4] = biological target: Sialic acid-binding Ig-like lectin 9 (Homo sapiens) (UniProt Q9Y336); assay: Hs-Siglec9 ALPHAscreen SOP 20170721; conditions: 10 µM
Chain of Sialic acid-binding Ig-like lectin 9 (Homo sapiens) (Q9Y336 whole entry): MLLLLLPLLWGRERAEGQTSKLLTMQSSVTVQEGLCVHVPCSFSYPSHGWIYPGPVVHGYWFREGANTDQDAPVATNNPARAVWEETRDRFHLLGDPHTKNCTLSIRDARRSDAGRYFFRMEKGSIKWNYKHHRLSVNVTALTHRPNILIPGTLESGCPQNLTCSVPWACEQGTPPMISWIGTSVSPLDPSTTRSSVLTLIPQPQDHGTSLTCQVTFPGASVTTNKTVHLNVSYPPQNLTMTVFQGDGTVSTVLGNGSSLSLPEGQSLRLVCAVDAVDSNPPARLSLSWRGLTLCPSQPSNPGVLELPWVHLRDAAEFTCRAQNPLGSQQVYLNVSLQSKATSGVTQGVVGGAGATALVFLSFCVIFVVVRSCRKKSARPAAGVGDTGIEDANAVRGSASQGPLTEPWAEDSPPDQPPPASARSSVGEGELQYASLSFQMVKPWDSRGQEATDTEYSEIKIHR

[5] = system: Trypanosoma cruzi; assay: Trypanosoma cruzi phosphomannomutase and mannose-1-phosphate guanylyltransferase assay; assay type: functional; conditions: 10 µM
[6] = biological target: T2, Arginase-2, mitochondrial (Homo sapiens) (UniProt P78540); assay: in vitro enzyme assay to detect the production of urea directly proportional to the activity of Arginase II; assay type: functional; conditions: 33.3 µM; note: in the data most compounds retested in dose-response had high values
T2 sequence (whole entry): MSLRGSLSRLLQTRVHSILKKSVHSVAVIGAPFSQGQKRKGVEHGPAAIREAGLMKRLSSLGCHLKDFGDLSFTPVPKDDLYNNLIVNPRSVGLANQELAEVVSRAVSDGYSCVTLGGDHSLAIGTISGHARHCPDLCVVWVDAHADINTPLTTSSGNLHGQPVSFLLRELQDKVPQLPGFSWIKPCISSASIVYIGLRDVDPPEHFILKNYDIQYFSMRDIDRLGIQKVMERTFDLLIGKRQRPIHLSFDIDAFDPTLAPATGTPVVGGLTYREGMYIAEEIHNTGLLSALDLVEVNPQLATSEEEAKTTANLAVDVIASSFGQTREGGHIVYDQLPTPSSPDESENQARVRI

[7] = biological target: T3, Proteasome subunit beta (Trypanosoma cruzi) (UniProt O96673); assay: Trypanosoma cruzi proteasome chymotrypsin-like activity (TcProtChymo) assay.; note: in the data most compounds retested in dose-response had high values; assay type: functional; conditions: 9.37 µM
T3 sequence (whole entry): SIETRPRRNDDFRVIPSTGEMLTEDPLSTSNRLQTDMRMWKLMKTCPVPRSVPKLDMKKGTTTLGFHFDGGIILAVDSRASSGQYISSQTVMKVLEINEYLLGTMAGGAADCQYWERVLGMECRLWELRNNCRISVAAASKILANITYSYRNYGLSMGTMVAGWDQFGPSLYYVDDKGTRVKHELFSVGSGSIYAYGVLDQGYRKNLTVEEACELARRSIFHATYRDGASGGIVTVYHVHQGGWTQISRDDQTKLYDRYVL

[8] = species: Homo sapiens; assay: To identify inhibition of the IFN signalling (Jak-Stat) pathway via expression of an eGFP reporter gene under the control of an IFN-stimulated response element (ISRE) containing MxA promoter.; assay type: functional; conditions: 30 µM
[9] = biological target: T4, Tyrosyl-tRNA synthetase, putative (Trypanosoma cruzi (strain CL Brener)) (UniProt Q4DSP6); assay: Trypanosoma cruzi tyrosyl tRNA synthetase (TcYRS) _High Tyrosine SOP; assay type: functional; conditions: 30 µM; note: in the data most compounds retested in dose-response had high values
T4 sequence (whole entry): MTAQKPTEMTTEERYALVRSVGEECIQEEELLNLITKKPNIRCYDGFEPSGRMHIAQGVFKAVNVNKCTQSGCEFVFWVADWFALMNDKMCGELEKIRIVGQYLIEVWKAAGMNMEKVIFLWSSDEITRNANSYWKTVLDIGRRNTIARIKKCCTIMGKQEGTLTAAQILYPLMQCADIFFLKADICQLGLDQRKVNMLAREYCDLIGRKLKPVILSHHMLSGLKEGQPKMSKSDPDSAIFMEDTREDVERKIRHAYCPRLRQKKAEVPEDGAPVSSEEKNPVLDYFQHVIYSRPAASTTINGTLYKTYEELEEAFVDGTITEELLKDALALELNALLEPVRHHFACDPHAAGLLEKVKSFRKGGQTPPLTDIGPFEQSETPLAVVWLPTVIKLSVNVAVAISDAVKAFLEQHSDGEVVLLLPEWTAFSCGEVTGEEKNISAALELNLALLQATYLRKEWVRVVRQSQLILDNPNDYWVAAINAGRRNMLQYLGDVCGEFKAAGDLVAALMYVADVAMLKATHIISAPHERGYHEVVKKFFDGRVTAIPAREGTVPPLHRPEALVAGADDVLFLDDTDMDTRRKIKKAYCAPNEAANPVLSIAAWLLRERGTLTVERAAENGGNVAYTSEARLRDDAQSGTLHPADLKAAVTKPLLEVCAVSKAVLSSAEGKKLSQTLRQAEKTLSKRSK

[10] = biological target: T4, Tyrosyl-tRNA synthetase, putative (Trypanosoma cruzi (strain CL Brener)); assay: Trypanosoma cruzi tyrosyl tRNA synthetase (TcYRS) SOP; assay type: functional; conditions: 30 µM
[11] = biological target: Chromo domain-containing protein 1 (Saccharomyces cerevisiae (strain ATCC 204508 / S288c) (Baker's yeast)) (UniProt P32657); assay: ScCHD-1 Enzyme Inhibition Assay; assay type: functional; conditions: 30 µM; note: in the data most compounds retested in dose-response had high values
Chain of Chromo domain-containing protein 1 (Saccharomyces cerevisiae (strain ATCC 204508 / S288c) (Baker's yeast)) (P32657 whole entry, the tested form may be a part): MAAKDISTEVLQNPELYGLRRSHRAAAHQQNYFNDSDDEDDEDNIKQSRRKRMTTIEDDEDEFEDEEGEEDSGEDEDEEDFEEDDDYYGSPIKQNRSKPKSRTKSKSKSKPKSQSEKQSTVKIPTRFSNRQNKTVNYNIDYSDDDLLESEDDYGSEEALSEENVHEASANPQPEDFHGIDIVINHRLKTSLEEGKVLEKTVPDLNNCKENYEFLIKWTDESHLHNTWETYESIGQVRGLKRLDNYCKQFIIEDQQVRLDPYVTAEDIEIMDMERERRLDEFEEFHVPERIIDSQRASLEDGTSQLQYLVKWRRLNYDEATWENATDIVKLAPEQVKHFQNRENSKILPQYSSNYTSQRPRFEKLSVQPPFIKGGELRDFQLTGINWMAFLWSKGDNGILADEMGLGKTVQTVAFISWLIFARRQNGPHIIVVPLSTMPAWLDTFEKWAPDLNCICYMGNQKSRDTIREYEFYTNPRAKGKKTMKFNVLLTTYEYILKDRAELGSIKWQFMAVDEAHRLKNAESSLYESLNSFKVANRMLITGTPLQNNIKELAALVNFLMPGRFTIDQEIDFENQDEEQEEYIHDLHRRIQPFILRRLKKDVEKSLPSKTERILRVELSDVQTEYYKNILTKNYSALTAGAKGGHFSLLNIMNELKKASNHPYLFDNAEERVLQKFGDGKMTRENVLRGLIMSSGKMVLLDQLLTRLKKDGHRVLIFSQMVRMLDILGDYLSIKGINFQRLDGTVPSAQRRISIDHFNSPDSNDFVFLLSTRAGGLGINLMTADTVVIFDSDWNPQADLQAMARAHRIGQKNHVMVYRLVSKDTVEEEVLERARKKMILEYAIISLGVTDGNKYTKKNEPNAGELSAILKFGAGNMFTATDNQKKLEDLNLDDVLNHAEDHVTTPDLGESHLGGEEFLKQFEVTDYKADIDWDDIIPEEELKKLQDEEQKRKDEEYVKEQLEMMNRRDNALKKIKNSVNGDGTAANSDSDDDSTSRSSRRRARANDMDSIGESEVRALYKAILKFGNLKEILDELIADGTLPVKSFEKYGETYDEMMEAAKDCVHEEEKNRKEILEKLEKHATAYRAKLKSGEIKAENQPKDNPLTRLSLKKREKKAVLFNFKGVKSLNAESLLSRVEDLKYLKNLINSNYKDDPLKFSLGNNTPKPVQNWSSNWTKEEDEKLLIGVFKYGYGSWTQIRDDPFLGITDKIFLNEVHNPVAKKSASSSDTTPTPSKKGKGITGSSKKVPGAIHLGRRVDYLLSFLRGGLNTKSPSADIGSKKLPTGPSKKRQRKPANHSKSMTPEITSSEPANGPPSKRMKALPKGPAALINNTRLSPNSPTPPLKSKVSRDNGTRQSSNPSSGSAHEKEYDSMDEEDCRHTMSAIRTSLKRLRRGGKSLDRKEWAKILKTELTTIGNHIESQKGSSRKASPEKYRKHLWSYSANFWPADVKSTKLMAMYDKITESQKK

SMILES | Percent Effect [1] | Percent Effect [2] | Percent Effect [3] | Percent Effect [4] | Percent Effect [5] | Percent Effect [6] | Percent Effect [7] | Percent Effect [8] | Percent Effect [9] | Percent Effect [10] | Percent Effect [11]
Cc1nc(C)n(CC2CCCN(c3ncnc4ccsc34)C2)n1 (configuration not stated) | -0.224% | 10.8% | 4.37% | -5.33% | -7.08% | 1.2% | 14.2% | 73.4% | 6.4% | 16.1% | -6.75%
COC(=O)CCC(=O)N1CCC2(CN(Cc3cccc(F)c3)C2)C1 | -1.57% | 0% | 35.4% | 0.909% | 1.54% | -52.5% | 1.71% | -9.09% | -2.08% | -2.5% | -1.45%
CC(=O)N1CCC2(CC1)CC(Oc1ccccc1)CO2 (configuration not stated) | 1.79% | 2.74% | 2.24% | 9.38% | -4.17% | -1.2% | 19.6% | 1.3% | 6.25% | 8.64% | 3.27%
Cn1cnc(S(=O)(=O)NCCN2CCCCCC2=O)c1Cl | -8.78% | 5.41% | -41.8% | 6.15% | -3.87% | -0.802% | 0.721% | 17.8% | -0.493% | -6.17% | -8.21%
COc1ccc(NC(=O)N2CCN(c3ncccn3)CC2)cn1 | -0.45% | 8.22% | 2.23% | -2.77% | -3.53% | 3.64% | 7.63% | 11.7% | 4.3% | 10% | -3.82%
COc1ccc(C(=O)N(C)Cc2cccc(C#N)c2)c(OC)c1OC | -2.52% | 8.11% | -1.05% | 10.9% | 1.95% | -2.08% | 14.3% | 1.4% | 2.97% | 3.66% | -2.24%
c1cncc(OCC2CN(Cc3ccco3)Cc3nccn3C2)c1 (configuration not stated) | -1.62% | 21.9% | -8.03% | 11.2% | 4.17% | 0% | 16% | 6.3% | 10.4% | 23.5% | -9.31%
CC(NC(=O)Cn1cccn1)c1ccc2c(c1)OCCCO2 (configuration not stated) | -2.38% | 28.6% | 20.8% | 1.54% | 6.55% | 3.92% | 10.1% | 32.9% | 8.74% | 14.6% | -16.5%
CC(C)C1CN(C(=O)c2ccc(N3CCCC3)nc2)CCS1 (configuration not stated) | -4.92% | 2.6% | 0.107% | 2.6% | -0.492% | 0% | -1.17% | -12.6% | 4.3% | 6.17% | -1.7%
O=C(CN1CCC(N2CCNC2=O)CC1)NCC(F)(F)F | -3.52% | 17.7% | -4.25% | 3.47% | -2.36% | 4.56% | 5% | 9.87% | 5.42% | 13.9% | -4.76%
CCOc1ccc(S(=O)(=O)NCc2cccnc2N(C)C)cc1 | -2.65% | 27.9% | -9.37% | -4.06% | 7.08% | -5.7% | 7.29% | 58.7% | 7.39% | 26.6% | -5.96%
N#Cc1cccnc1N1CCC2(CCCN(C3CCOCC3)C2=O)C1 (configuration not stated) | -3.31% | 5.48% | 0.329% | 1.41% | 2.58% | -3.99% | 8.82% | 7.98% | 1.04% | 1.24% | -4.64%
CCS(=O)(=O)CC(=O)NC(c1ccccc1)C1CCCCC1 (configuration not stated) | -6.35% | 2.63% | 9.57% | -0.679% | 3.41% | -17.8% | 21.6% | -15.8% | 4.25% | 7.79% | -3.43%
COc1cc(CN(C)C(=O)NCCC2CCCO2)ccc1SC (configuration not stated) | -3% | 8.11% | -5.1% | 2.6% | 0.781% | 0.833% | 10.1% | -25.6% | -13.9% | 3.66% | -5.8%
CCS(=O)(=O)Nc1ccn(Cc2cccc(Cl)c2)n1 | -6.93% | 0% | 0.628% | 6.52% | 2.85% | 1.38% | 9.48% | 13.7% | 6.45% | 13.6% | 120%
COc1ccc(C2(NC(=O)CCn3cncn3)CCCCC2)cc1 | -4.12% | 9.46% | 4.65% | 7.71% | 0.79% | 1.62% | 11.2% | -2% | 3.23% | 11.7% | -14.1%
CCn1cc(CN2CCCN(C(=O)CCCn3cncn3)CC2)cn1 | -2.76% | 0% | 7.06% | 6.78% | 5.43% | 1.42% | 5.91% | 17.2% | 4.85% | 14.6% | -6.03%
COCC1CCCN(C(=O)c2cc(Cn3ccc4ccccc43)[nH]n2)C1 (configuration not stated) | -5.5% | -7.79% | 0.36% | 11.2% | 8.75% | -81.4% | -0.666% | -41.3% | 14% | 18.5% | 127%
Nc1nc(C2CCN(C(=O)c3cscn3)CC2)cs1 | -2.59% | 10.7% | 8.2% | -2.11% | -3.15% | -3.03% | 3.96% | 18.2% | 3.19% | 11.5% | -5.08%
Cc1cn2c(n1)CCC(NC(=O)CCC(F)(F)F)C2 (configuration not stated) | -7.86% | -7.89% | -7.17% | 16.2% | 5.51% | 0.36% | 3.64% | -6.31% | 3.45% | 16.1% | -6.39%
O=C(c1ccncc1)N1Cc2ccccc2OC2(CCOCC2)C1 | -2.73% | 9.46% | 10.5% | 1.54% | 0.395% | -5.8% | 16.1% | 7.47% | 4.3% | 6.49% | -15.3%
O=C(Cc1ccc2c(c1)OCCO2)NC1CCCC1 | -5.5% | 18.2% | 2.67% | -8.79% | -11.2% | -2.85% | 5.74% | 32.2% | 1.94% | 7.32% | -5.69%
